Compound activity deposited in PubChem BioAssay by National Center for Advancing Translational Sciences (NCATS).
This is a sample that favours compounds with a hit; in the whole collection about 2.4% have one here.
Pol eta inh: blocks human DNA polymerase eta activity; recombinant Pol eta, fluorescent DNA replication assay; Potency, µM (titrated, usually from 114 µM), for the others: at the highest dose activity change, negative = inhibition, actives largely listed as inhibitors; Q9Y253; AID 588591; actives 1.2% (n = 390,000); note: % is set by controls: 0 for no effect and ±100 for the full control effect
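Fluorescent replication assay: 50 nM final substrate added after a 15 min room-temperature compound preincubation with 10 nM enzyme. Signal taken at 0 min and again at 10 min.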
Pol beta inh: inhibitors of human DNA polymerase beta | P06746 | Pol beta primer extension/strand displacement, fluorescence kinetic | Potency, µM (series often up to 114 µM), for the others: at the top dose activity change, negative = inhibition, hits mostly inhibitors | actives 1.3% (n = 340,000) | AID 485314; note: % is set by controls: 0 for no effect and ±100 for the full control effect
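Pol beta (10 nM) and compounds were preincubated 15 min at room temperature, then 50 nM substrate (final) started primer extension/strand displacement. Reads were taken at 0 and 10 min; concentration-response data were fitted to a four-parameter Hill equation.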
Pol kappa inh: DNA polymerase kappa (human) inhibition | Q9UBT6 | purified Pol kappa, fluorescent DNA synthesis assay, 10 min | Potency, µM (top dose mostly 107 µM), without a hit: at the highest dose activity, negative = inhibition, most hits filed as inhibitors | actives 0.53% (n = 400,000); note: % is set by controls: 0 for no effect and ±100 for the full control effect
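First, compounds were pin-transferred onto 10 nM Pol kappa. After 15 min at room temperature, substrate was added to 50 nM final. Fluorescence was then measured kinetically at 0 and 10 min.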
POLI inh: blocks human DNA polymerase iota activity; Potency, µM (titrated, usually from 115 µM), without a hit: top-dose activity, negative = inhibition, actives largely listed as inhibitors; AID 588590; actives 1% (n = 390,000); Pol iota fluorescent replication assay, 10 min; Q9UNA4
Target sequence (Q9UNA4 whole entry, looked up): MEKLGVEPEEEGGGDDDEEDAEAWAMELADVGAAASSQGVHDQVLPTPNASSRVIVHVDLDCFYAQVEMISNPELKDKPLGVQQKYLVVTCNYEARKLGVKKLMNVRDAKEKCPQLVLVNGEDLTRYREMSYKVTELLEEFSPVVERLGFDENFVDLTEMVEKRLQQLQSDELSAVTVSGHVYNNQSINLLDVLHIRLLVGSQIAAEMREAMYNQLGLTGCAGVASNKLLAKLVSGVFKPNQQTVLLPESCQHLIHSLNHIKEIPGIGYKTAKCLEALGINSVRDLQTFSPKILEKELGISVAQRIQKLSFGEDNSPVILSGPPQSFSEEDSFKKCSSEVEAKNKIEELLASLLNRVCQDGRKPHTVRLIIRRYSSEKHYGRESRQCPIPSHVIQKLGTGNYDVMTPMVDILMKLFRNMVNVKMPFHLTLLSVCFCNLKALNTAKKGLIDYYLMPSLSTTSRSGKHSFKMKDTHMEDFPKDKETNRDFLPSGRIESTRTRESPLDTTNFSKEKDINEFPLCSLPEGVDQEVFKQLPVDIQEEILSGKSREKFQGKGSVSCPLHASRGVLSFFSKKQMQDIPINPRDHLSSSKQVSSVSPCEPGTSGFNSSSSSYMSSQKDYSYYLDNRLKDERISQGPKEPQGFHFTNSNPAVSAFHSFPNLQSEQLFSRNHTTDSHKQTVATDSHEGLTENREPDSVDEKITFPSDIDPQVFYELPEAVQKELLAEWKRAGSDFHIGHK
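Fluorescent replication assay read twice, at 0 min and 10 min after adding 50 nM (final) substrate. Enzyme (10 nM) and compounds were first incubated 15 min at room temperature; enzyme-free buffer wells were negative controls.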
WRN helicase inh: inhibitors of human WRN helicase. WRN helicase unwinding, fluorescent forked duplex, kinetic. Potency, µM (series often up to 114 µM), without a hit: top-dose activity change, negative = inhibition, actives largely listed as inhibitors. actives 0.46% (n = 360,000); note: % is set by controls: 0 for no effect and ±100 for the full control effect; nearly all actives have a fitted effect of over 55% in size
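WRN at 20 nM final was preincubated with compound for 15 min at room temperature; reaction started with 100 nM forked duplex oligonucleotide carrying fluorophore and quencher plus 2 mM ATP (final). Unwinding followed kinetically by red fluorescence (ex 525/em 598 nm).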
FEN1 inhibitor: blocks human flap endonuclease 1; P39748; Recombinant FEN1 flap cleavage, fluorescence, 15 min; Potency, µM (series often up to 114 µM), for inactives: top-dose activity change, negative = inhibition, hits mostly inhibitors; actives 0.35% (n = 390,000); AID 588795; note: % is set by controls: 0 for no effect and ±100 for the full control effect; nearly all actives have a fitted effect of over 65% in size
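Read-out was taken twice, immediately and after 15 min, following addition of 50 nM substrate to 10 nM FEN1 that had sat with test compound for 15 min at room temperature. Curves came from a four-parameter Hill model.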
* hit, by the source's call; [ ] = dose if it differs, or a comment. Calls come from the whole dose curve; as a rule, active = well fitted curve in the direction sought with a large enough effect; inconclusive = small, poorly fitted or top-dose-only effect, or another doubt; inactive = no such curve, though single readings can be large; an effect the other way counts as inactive or inconclusive. Potency is the fitted concentration of half-maximal effect.

Screening CCOc1ccccc1N(CC)C(=O)c1cc2c(=O)[nH]c3ccc(C)cc3c2s1 returned Pol eta inh -8%, Pol beta inh 8%, Pol kappa inh 9%, POLI inh 15% and FEN1 inhibitor -1%.
CC(C)CC(NC(=O)NC(CCC(=O)O)C(=O)O)C(=O)O (configuration not stated) was read as Pol kappa inh 13%[60.1 µM].
Screening O=C1/C(=C/c2ccco2)SC(=S)N1C1CCS(=O)(=O)C1 (configuration not stated) returned Pol eta inh -8%, Pol beta inh 13µM*, Pol kappa inh inconclusive, POLI inh inconclusive, WRN helicase inh -21% and FEN1 inhibitor -9%.
COc1ccc(C(C)=O)cc1COC(=O)c1ccc(N)c([N+](=O)[O-])c1 was read as Pol eta inh -16%, Pol beta inh -6%, Pol kappa inh -4%, POLI inh 32µM*, WRN helicase inh -9% and FEN1 inhibitor -1%.
`O=C1c2ccccc2C(=O)C1c1ccccn1` gave Pol eta inh inconclusive, Pol beta inh -1%, Pol kappa inh 4%, POLI inh 24%, WRN helicase inh -1% and FEN1 inhibitor -1%.
Screening NC(=O)C[C@H]1NC(=O)[C@H](CCC(=O)O)NC(=O)c2cc([N+](=O)[O-])cc(I)c2NCCC[C@@H](C(N)=O)NC1=O returned Pol eta inh 35µM*, Pol beta inh 15%, Pol kappa inh inconclusive, POLI inh inconclusive, WRN helicase inh -30% and FEN1 inhibitor -18%.
For Cc1ccc(C)c(NC(=O)CN(C)C(=O)c2cccc(N3C(=O)CCC3=O)c2)c1 the results were Pol eta inh -1%, Pol kappa inh 9%, POLI inh 27%, WRN helicase inh -2% and FEN1 inhibitor -2%.
Screening Cc1cc(-c2nc3ncccc3o2)ccc1NC(=O)c1ccc([N+](=O)[O-])o1 returned Pol eta inh 50µM*, Pol kappa inh -11%, POLI inh 3.5µM*, WRN helicase inh -36% and FEN1 inhibitor inconclusive.
`CCn1c(=S)[nH]c2c(=O)n(C)c(=O)n(C)c21` gave Pol eta inh -2%, Pol kappa inh -8%, POLI inh inconclusive, WRN helicase inh 50µM* and FEN1 inhibitor 2%.
Screening Cc1ccc(NC(=O)CCNS(=O)(=O)c2ccc3c(c2)CCN3C(=O)C2CC2)c(Cl)c1 returned Pol eta inh 3%, Pol beta inh 17%, Pol kappa inh -4%[60.1 µM], POLI inh 0% and FEN1 inhibitor -13%.
Screening O=C(O)C1Cc2ccccc2CN1S(=O)(=O)c1ccc(Cl)cc1 (configuration not stated) returned Pol eta inh inconclusive, Pol beta inh inconclusive, Pol kappa inh -24%, POLI inh 27%, WRN helicase inh -9% and FEN1 inhibitor 3%.
`O=[N+]([O-])c1ccc(Cl)c(-c2ccc(/C=N/c3c(-c4ccco4)nc4ccccn34)o2)c1` gave Pol eta inh -22%, Pol beta inh 50µM*, Pol kappa inh -13%, POLI inh inconclusive, WRN helicase inh -31% and FEN1 inhibitor -1%.
For COC(=O)c1ccc2c(c1)C(C)(C)C(/C=C/c1ccc(O)cc1)=[N+]2C the results were Pol eta inh 17%, Pol beta inh inconclusive, Pol kappa inh 28µM*, POLI inh 25µM*, WRN helicase inh 50µM* and FEN1 inhibitor 45µM*.
For Nc1c(S(=O)(=O)O)cc(Nc2ccc(Nc3nc(Cl)nc(Nc4ccc(S(=O)(=O)O)cc4)n3)c(S(=O)(=O)O)c2)c2c1C(=O)c1ccccc1C2=O the results were Pol eta inh 0.63µM*, Pol beta inh 1.1µM*, Pol kappa inh 2.7µM*, POLI inh 1.6µM* and FEN1 inhibitor 2µM*.
`N#Cc1c(SCC(=O)Nc2ccc(Cl)cc2Cl)sc2c(O)cc(=O)[nH]c12` gave Pol eta inh 25µM*, Pol beta inh 10%, Pol kappa inh -41%, POLI inh 32µM*, WRN helicase inh -3%[11.6 µM] and FEN1 inhibitor -3%.
Screening COc1cc(N(C)C)cc(CN(C)CCc2ccc([N+](=O)[O-])cc2)c1O returned Pol kappa inh 3µM*.
`CN(C)c1ccc(-c2c(C3C4C=CCCC4(C)C(=O)N3Cc3ccccc3)ccc3ccccc23)cc1` (configuration not stated) gave Pol kappa inh -10%, POLI inh -9% and FEN1 inhibitor -22%.
`O=C(NCCc1ccccc1)/C(=C/c1ccco1)c1ccccc1` gave Pol eta inh inconclusive, Pol beta inh 35µM*, Pol kappa inh -3%, POLI inh -19%, WRN helicase inh inconclusive and FEN1 inhibitor 3%.
Screening CN(C)c1ccc(/C=C2\C=Cc3cc([N+](=O)[O-])ccc32)cc1 returned Pol kappa inh -21%, POLI inh -6% and FEN1 inhibitor 1%.
Screening O=C(COc1ccc(F)cc1)OCc1cc(=O)n2nc(-c3cccs3)sc2n1 returned Pol eta inh -10%, Pol beta inh inconclusive, Pol kappa inh inconclusive, POLI inh inconclusive and FEN1 inhibitor -11%.
For CCCCC1(C)OC(=O)C(=Cc2ccc(N(CC)CC)cc2)C(=O)O1 (configuration not stated) the results were Pol eta inh -14%, Pol beta inh 6%, Pol kappa inh -21%, POLI inh inconclusive, WRN helicase inh inconclusive and FEN1 inhibitor -19%.
`CCCC[C@@H]1CCCO[C@@](C(=O)NCc2ccccc2)(C(F)(F)F)C1` gave Pol kappa inh 1%, POLI inh -20% and FEN1 inhibitor 7%.
Cc1cc(C)c2nc(Cl)c(CN(Cc3ccco3)C(=O)Nc3ccccc3C)cc2c1 was read as Pol eta inh -7%, Pol beta inh 1%, Pol kappa inh -8%, POLI inh 89µM*, WRN helicase inh -13% and FEN1 inhibitor -3%.
`Cc1ccc2c(c1)C(=O)C1(O)CCN(c3ccccc3)C1=N2` (configuration not stated) gave Pol kappa inh 3%[19.4 µM].
CN(C)c1ccc(/C=C2/SC(=O)N(CCN=C3NS(=O)(=O)c4ccccc43)C2=O)cc1 was read as Pol eta inh inconclusive, Pol beta inh -1%[57.1 µM], Pol kappa inh -13%, POLI inh 2%, WRN helicase inh -28%[57.1 µM] and FEN1 inhibitor 1%.
`O=C(OCC(=O)N1CCN(c2ccccc2)CC1)c1cccc([N+](=O)[O-])c1` gave Pol eta inh -17%, Pol kappa inh 2%, POLI inh -1%, WRN helicase inh -11% and FEN1 inhibitor -3%.
Screening c1cc(N2CCCCC2)nc(N2CCCCC2)n1 returned Pol eta inh -12%, Pol kappa inh -8%, POLI inh 41%, WRN helicase inh 7% and FEN1 inhibitor -7%.
`CCCCS(=O)(=O)/C=C\C1C2C=CC(C2)C1S(=O)(=O)CCCC` (configuration not stated) gave Pol eta inh -6%, Pol beta inh -20%, Pol kappa inh -10%, POLI inh 5%, WRN helicase inh 9% and FEN1 inhibitor 9%.
